Screen size: about 30,000 compounds; about 240 (0.8%) were called active. The sample holds actives, similar compounds and a random draw of the others, so the mix is not that of the screen.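 How the source made its calls: active means at 10 µM dose, at least 30% inhibition, measured as corrected fluorescence normalized to stimulator and neutral control wells; inactive means the rest.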

The target in the assay is Protein artemis (Homo sapiens) (UniProt Q96SD1). The assay is described as follows: Artemis endonuclease inhibitors, primary screen, biochemical, fluorescence intensity, FAM/BHQ-1 hairpin substrate (AID 686954). As to conditions: recombinant Artemis, quenched FAM hairpin cleavage fluorescence; at 10 µM; active compounds read high.
Chain of Protein artemis (Homo sapiens) (Q96SD1 whole entry, looked up): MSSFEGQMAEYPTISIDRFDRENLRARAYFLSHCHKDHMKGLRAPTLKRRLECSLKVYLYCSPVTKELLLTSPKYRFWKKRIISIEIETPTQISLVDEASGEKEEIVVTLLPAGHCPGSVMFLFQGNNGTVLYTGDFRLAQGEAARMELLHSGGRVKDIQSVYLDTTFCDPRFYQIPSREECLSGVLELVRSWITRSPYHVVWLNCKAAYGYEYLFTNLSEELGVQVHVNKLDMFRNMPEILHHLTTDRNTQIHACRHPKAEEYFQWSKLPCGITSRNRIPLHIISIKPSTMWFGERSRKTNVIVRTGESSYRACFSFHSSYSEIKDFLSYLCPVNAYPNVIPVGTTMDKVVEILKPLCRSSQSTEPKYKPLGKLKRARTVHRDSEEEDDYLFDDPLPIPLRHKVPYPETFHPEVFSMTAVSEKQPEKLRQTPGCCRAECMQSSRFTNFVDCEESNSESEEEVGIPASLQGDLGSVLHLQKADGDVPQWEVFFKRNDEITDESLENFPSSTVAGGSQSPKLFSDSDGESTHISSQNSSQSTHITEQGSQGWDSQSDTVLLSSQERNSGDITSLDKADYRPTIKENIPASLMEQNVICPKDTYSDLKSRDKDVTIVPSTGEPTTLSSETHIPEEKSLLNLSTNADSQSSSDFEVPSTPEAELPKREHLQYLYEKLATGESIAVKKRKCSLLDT
Take `C[C@H](NC(=O)NCCc1ccccc1)C(=O)O`: the inhibition was -9.76% (inactive).
For `O=C(c1ccccc1Oc1ccccc1)N1CCN(c2ccc(F)cc2)CC1`, the inhibition was 10.1% (inactive).
Consider `O=C(Cn1cncn1)N/N=C/c1c2ccccc2cc2ccccc12`, for which the inhibition was -6.23% (inactive).
Take `CCNc1nc(N)nc(-c2cc(Cl)ccc2OC)n1`: the inhibition was -15.5% (inactive).
To `O=C(Nc1ccccc1Cl)O/N=C(/c1ccccc1)c1ccccn1` belongs 6.79% (inactive); to `CC1CCc2c(c3ccccc3[nH]c2=O)O1` (stereo unspecified), 13.8% (inactive).
Take `O=C(O)C1CCN1C1CCCCC1` (stereo unspecified): the inhibition was 0.02% (inactive).
For the molecule `COc1ccc(/C=C2/S/C(=N/N=C3\CC4CCC3(C)C4(C)C)NC2=O)cc1` (stereo unspecified), the inhibition is 7.63% (inactive).
Turning to `O=C(Nc1ccc2c(c1)CCC2)c1cccc(S(=O)(=O)N2CCN(c3ccc(F)cc3)CC2)c1`, the inhibition is 2.72% (inactive).
`CCc1ccc(/C=N/NC(=O)c2ccc(OC3CCCC3)cc2)s1`: the inhibition is 14.9% (inactive).
Under `CSc1nc(C)cc(SC(C(C)=O)C(=O)Nc2ccccc2)n1` (stereo unspecified) stands -3.91% (inactive).
To `N=c1c2c3c(sc2nc2n1CCCCC2)CCCC3` belongs -6.19% (inactive); to `COc1ccccc1NS(=O)(=O)N(C)C`, 4.92% (inactive); to `CC(C)OC(=O)CN1C(=O)c2ccccc2C1=O`, -7.81% (inactive).
Under `Cc1ccc(OCCCC(=O)N2CCOCC2)c(C)c1` stands -3.31% (inactive); under `O=C(/C=N/O)Nc1ccccc1`, 16.8% (inactive).
For `O=C(O)C1CC=CCC1C(=O)Nc1ccccc1C(=O)N1CCN(c2ccccc2)CC1` (stereo unspecified), the inhibition is 11.9% (inactive).
`O=C(NC1CCC(O)CC1)c1ccc(S(=O)(=O)NCc2ccco2)cc1` (stereo unspecified): the inhibition is -0.49% (inactive).
For the molecule `Cc1ccsc1/C=C1\SC(N2CCOCC2)=NC1=O`, the inhibition was -5.58% (inactive).
Regarding `Cc1cc(C)n2nc(C(=O)NC(C)(C)C)nc2n1`, the inhibition was -8.47% (inactive).
As to `O=C1OC(c2ccc(Cl)cc2)=N/C1=C\c1cccnc1`, the inhibition was -6.03% (inactive).
Regarding `O=C(c1ccccc1)C(Cn1cncn1)C(Sc1ccccc1)c1ccccc1` (stereo unspecified), the inhibition is 7.82% (inactive).
On to `NC(=O)c1ccccc1NC(=O)c1ccccc1F`, for which the inhibition was 3.21% (inactive).
Regarding `Cc1oc2nc(SCC(=O)NCc3cccnc3)nc(N)c2c1C`, the inhibition is 2.99% (inactive).
To `Cc1ccc(NC(=S)NC2CCCC2)cc1` belongs 1.01% (inactive).
To `Cc1cccc(C(=O)N2CCCN(C(=O)c3cccc(C)c3)CC2)c1` belongs 4.29% (inactive); to `CNS(=O)(=O)c1cnccc1N1CCN(c2cccc(C)c2)CC1`, 2.37% (inactive); to `O=c1c2ccccc2nc2n1C(CSc1ccc(F)cc1)CN2` (stereo unspecified), -16.9% (inactive).
Turning to `S=C(NCCC1=CCCCC1)Nc1ccccc1`, the inhibition is 3.85% (inactive).
On to `Cc1cc(=O)n2c3c(cccc13)CCC2`, for which the inhibition was -4.67% (inactive).
Under `CCC(C)NC(=O)c1ccccc1NC(=O)c1ccccc1N(C)S(C)(=O)=O` (stereo unspecified) stands -0.77% (inactive).
`O=C(/C=C/c1cc2c(cc1Br)OCO2)NCc1ccc(Cl)cc1`: the inhibition is -4.49% (inactive).
As to `CCOc1ccc2nc(SC(CC)C(=O)Nc3cc(C)on3)sc2c1` (stereo unspecified), the inhibition was -0.74% (inactive).
Consider `COC(=O)CSC1=C(C#N)C(c2ccccc2OC)C(C(=O)OC)C(=O)N1` (stereo unspecified), for which the inhibition is -3.1% (inactive).
Under `CCN1CCN(C(=O)C2(NC(=O)Nc3cccc(F)c3)CCCCC2)CC1` stands -5.76% (inactive); under `O=C(Cn1c(-c2cscn2)nc2ccccc21)Nc1ccc(Cl)cc1`, 6.18% (inactive); under `Cc1nn2c3ccccc3nc2n(C)c1=O`, 0.11% (inactive).
Under `COc1ccc(C(=O)N2CC3(C)CC2CC(C)(C)C3)cc1OC` (stereo unspecified) stands -3.98% (inactive).
As to `CC(C)(O)C(=O)NN(C(=O)c1ccccc1)c1cccc(Br)c1`, the inhibition was -17.1% (inactive).
With `CCOC(=O)c1cnc(-c2ccccc2)nc1Oc1ccc(C)cc1`, the inhibition is 7.75% (inactive).
Regarding `O=C1CC(C(F)(F)C(F)(F)C(F)(F)C(F)(F)F)=Nc2ccccc2N1`, the inhibition is -10.2% (inactive).
For the molecule `CCOC(=O)c1nc(Nc2ccc(C(=O)OC)cc2)c2ccccc2n1`, the inhibition is -0.44% (inactive).
With `COc1cccc(-c2cc(C(=O)N/N=C/c3ccc(OC)c(COC(C)=O)c3)c3ccccc3n2)c1`, the inhibition was 9.16% (inactive).
In the case of `O=C(Oc1cccnc1)c1cc2ccccc2oc1=O`, the inhibition is 4.63% (inactive).
To `CCC(C)NC(=O)c1cc(Cl)ccc1OC` (stereo unspecified) belongs 1.25% (inactive).
`Cc1ccc(OCC(=O)N/N=C/c2ccncc2)cc1`: the inhibition is -5.31% (inactive).
On to `COc1ccc(-c2noc(-c3ccc(C)cc3)n2)cc1`, for which the inhibition is 0.23% (inactive).
`COCCn1c(C)cc(C(=O)CSc2ncnc3sc4c(c23)CCC4)c1C`: the inhibition was -1.83% (inactive).
With `CCCCOC(=O)Cn1c(=O)n(CC(=O)OCCCC)c2cc(C)ccc21`, the inhibition was 6.83% (inactive).
For `O=c1c2ccccc2nc2n1C(CSCc1ccccc1)CS2` (stereo unspecified), the inhibition was 2.82% (inactive).
With `O=C(COc1ccc2oc3c(c2c1)CCCC3)Nc1ccccn1`, the inhibition is -4.41% (inactive).
Consider `O=C(CN(Cc1ccccc1)C(=O)c1ccc2c(c1)OCCO2)NCc1ccc2c(c1)OCO2`, for which the inhibition is -2.04% (inactive).
Regarding `CCOc1ccc(-c2c(C)n([O-])c3c([n+]2=O)CCCC3)cc1`, the inhibition is -6.29% (inactive).
Turning to `CC1CN(c2nc(-c3ccccc3)nnc2-c2ccccc2)CC(C)O1` (stereo unspecified), the inhibition is 3.23% (inactive).
As for `N#C/C(=C(/O)COc1cccc2ccccc12)c1nc2ccccc2[nH]1`, the inhibition was -3.72% (inactive).
Under `CC1CCN(CC(=O)c2c[nH]c3ccccc23)CC1` stands -3.18% (inactive).
Regarding `Cc1cc(-c2ccccc2)n2nc(C)c(-c3ccccc3)c2n1`, the inhibition was -3.76% (inactive).
For the molecule `CN1CCN(Cc2c(O)ccc3c2oc(=O)c2ccccc23)CC1`, the inhibition is -4.24% (inactive).
`O=c1c2ccccc2nc2n1C(CSc1ccc(Cl)cc1)CN2` (stereo unspecified): the inhibition was 3.79% (inactive).
As to `CN1CCN(S(=O)(=O)c2ccc(N3CCN(S(=O)(=O)c4cccs4)CC3)nc2)CC1`, the inhibition is -9.36% (inactive).
Consider `Cn1c(=O)c2c(n(Cc3ccccc3)c1=O)NC(=O)C2CC(=O)N1CCc2ccccc2C1` (stereo unspecified), for which the inhibition was 6.23% (inactive).
For `COc1ccc(C(=O)Oc2cc(/C=N/NS(=O)(=O)c3ccc(C)cc3)ccc2OC)cc1`, the inhibition is 4.47% (inactive).
Regarding `CCCCNC(=O)CSc1nc2ccc(NC(=O)CSc3nnc(COc4ccccc4C)n3C)cc2s1`, the inhibition is 1.88% (inactive).
As to `Cc1ccc2nc(SC(C)C(=O)NCc3ccco3)[nH]c2c1` (stereo unspecified), the inhibition is 4.88% (inactive).
In the case of `Cc1cccc(CSc2nnc(NC(=O)CSc3nnc(C)s3)s2)c1`, the inhibition was 4.19% (inactive).
With `C=CCNc1cnn(-c2ccc(C)cc2)c(=O)c1Cl`, the inhibition is 3.95% (inactive).
Under `C/C(=N\NC(=O)c1ccccc1C)c1ccc(N2CCOCC2)cc1` stands 0.87% (inactive).
In the case of `CC(C)(C)NS(=O)(=O)CC12CCC(CC1=O)C2(C)C` (stereo unspecified), the inhibition was -3.02% (inactive).
On to `COc1ccc(CCN2C(=O)C3CC=C(C)CC3C2=O)cc1OC` (stereo unspecified), for which the inhibition is -6.71% (inactive).
To `CC1(C)CCCC2=C1CC1C(=O)N(c3ccccc3)C(=O)C1C2` (stereo unspecified) belongs -1.84% (inactive); to `CC(=O)c1ccc(Cc2ncc(C(F)(F)F)cc2Cl)s1`, -6.84% (inactive).
Consider `CCCC(C(=O)NCc1ccco1)N(C(=O)CNS(=O)(=O)c1ccccc1)C1CCCC1` (stereo unspecified), for which the inhibition was 9.71% (inactive).
To `CC(=O)c1sc(NC(=O)c2cccc3ccccc23)nc1C` belongs 5.24% (inactive); to `Fc1ccc(Br)cc1/C=N/n1cnnc1`, -9.95% (inactive).
Regarding `CC(=O)N1Cc2ccccc2CC1C(=O)O` (stereo unspecified), the inhibition was -0.69% (inactive).
`NC(=O)COc1ccc(/C=N/NC(=O)C2CCCN2S(=O)(=O)c2ccc(Cl)cc2)cc1` (stereo unspecified): the inhibition was 0.47% (inactive).
As for `COc1ccc(-n2nnnc2SCc2nc(N)nc(N3CCOCC3)n2)cc1`, the inhibition was -0.42% (inactive).
Under `COc1cc(C(=S)N2CCOCC2)cc(OC)c1OC(=O)c1cc([N+](=O)[O-])cc([N+](=O)[O-])c1` stands 5.88% (inactive).
On to `CC(C)NC(=O)CSc1ccccc1C(=O)NCc1ccc2c(c1)OCO2`, for which the inhibition was -4.49% (inactive).
For the molecule `O=C(COc1ccc(/C=N/NS(=O)(=O)c2ccccc2)cc1)NCCc1ccccc1`, the inhibition is 5.78% (inactive).
Take `Cc1cc(C)n(-c2nc(SCC(=O)N3CCCC3)c3c4c(sc3n2)CCCC4)n1`: the inhibition was 40.1% (active).
Consider `COc1ccc(-c2nn(-c3ccccc3)cc2C(=O)Nc2nc(CC(C)=O)ns2)cc1`, for which the inhibition is 45.9% (active).
To `CC(C)(CSc1nncn1/N=C/c1ccco1)NS(=O)(=O)c1ccc(Cl)cc1` belongs -7.17% (inactive); to `CCOC(=O)c1cc(C#N)c(N2CCCCC2)nc1-c1ccccc1`, 1.24% (inactive); to `Cc1ccc2[nH]c3c(=O)n(Cc4ccccn4)cnc3c2c1`, 3.97% (inactive).
Regarding `CC(C)NC(=O)C(=O)NCCCOC(C)C`, the inhibition is -3.28% (inactive).
As to `COc1ccc(-c2n[nH]c(C)c2-c2ccc(OC)c(OC)c2)c(O)c1`, the inhibition was -3.87% (inactive).
Consider `CCCC1(C(=O)OCC)NC(c2ccc(N(C)C)cc2)C2C(=O)N(c3ccc4c(c3)OCCO4)C(=O)C21` (stereo unspecified), for which the inhibition was -2.24% (inactive).
In the case of `Cc1c(C(=O)NCc2ccccc2)cnn1-c1ccccc1`, the inhibition is 0.06% (inactive).
On to `COc1cc(CNCc2cccs2)cc(Br)c1OC`, for which the inhibition is -2.14% (inactive).
As for `Cc1ccc(/C=N/NC(=O)c2sccc2OCc2ccc(F)cc2)cc1`, the inhibition was 22.2% (inactive).
Consider `CN1/C(=c2/s/c(=C3/C(=O)N(c4ccccc4)NC3=Nc3ccccc3)n(C)c2=O)C(C)(C)c2ccccc21`, for which the inhibition was 15.8% (inactive).
Under `O=C(N/N=C/c1ccc(O)c(O)c1)C1c2ccccc2Oc2ccccc21` stands 30.2% (active); under `CCOC(=O)Nc1sc(C(=O)N(C)C)c(C)c1C(=O)OCC`, 7.1% (inactive); under `Cc1cc(N=CC2=C(O)CCCC2=O)no1`, -4.13% (inactive).
To `Cc1ccccc1OC(=O)Cn1c(C(F)(F)F)nc2ccccc21` belongs 1.38% (inactive).

For orientation: inhibition means the relative decrease from the control value, in per cent.

Source of the values: PubChem BioAssay AID686954 (Sanford-Burnham Center for Chemical Genomics, 2013).
